Bioassay records deposited in PubChem BioAssay by several laboratories.
An excerpt weighted towards active compounds, which were near 9.6% of everything screened.
Ins promoter up: MIN6 insulin promoter up-regulation. MIN6 insulin promoter-GFP reporter, high-content imaging; stronger effect = higher value. z-score at 5 µM. actives 0.3% (n = 190,000);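 active = z-score above 3 at 5 µM with at least 500 cells counted in the well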
HCT116 PTEN-null: suppresses growth of cells with PTEN deletion | HCT116 PTEN-null viability, CellTiter-Glo, 60 h; stronger effect = lower value | viability, % at 10 µM | actives 1.2% (n = 140,000) | AID 827;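 active = viability at or below a set limit, 4 SD under the median of all tested compounds, cut at about 3.7% in these data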;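 note: PTEN knockout HCT116 line with beta catenin targeted HCT116 as companion control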
bCat KO growth: beta-catenin-lacking colon tumor cell growth suppression; HCT116 beta-catenin knockout viability, CellTiter-Glo, 60 h; stronger effect = lower value; viability, % at 10 µM; actives 1.5% (n = 140,000);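 active = viability at or under a set limit, the compound median less 4 SD, cut at about 6% in these data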;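 note: 0% = Hyamine 1622 control at 20 µM and 100% = untreated cell control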
L major viab: reduces viability of Leishmania major promastigotes; inhibition, % at 10 µM; resazurin fluorescence viability; actives 9% (n = 200,000); AID 1063; in the data active = inhibition above about 50%;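 note: promastigotes grown with compound for 44 hours at 28 °C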
Autophagy mod: alters autophagy in cells | MEF GFP-LC3 puncta imaging; test concentration mostly 10 µM | calls only at 10 µM (by protocol) | AID 463193 | actives 0.98% (n = 190,000);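 active = percentage of spot-positive cells more than 3 SD above its plate mean, without a fluorescence outlier flag or 80% toxicity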;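 note: spot-positive cell cutoff set from DMSO-treated cells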
INS promoter inh: TRM-6 insulin promoter activity inhibition. actives 0.9% (n = 130,000). AID 1273. TRM-6 cells (human fetal islet line), insulin promoter-eGFP reporter, imaging; reporter expression induced with tamoxifen. inhibition, % at 2 µM;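 active = inhibition above the mean plus 3 SD, with well images judged a real hit on visual review, cut at about 60% in these data, passing the limit was not always enough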
* marks the source's active call; other numbers are inactive results; i = inactive; . = no result given; + = active, no number.

SMILES	Ins promoter up	HCT116 PTEN-null	bCat KO growth	L major viab	Autophagy mod	INS promoter inh
CN(C(=O)Oc1ccc(C(=O)c2ccc(Cl)cc2)cc1)c1ccccc1	-0.62	91	91	56*	i	-3
C(=NC12CN3CN(CN(C3)C1)C2)c1cccnc1	0.93	99	94	6	i	-12
CCC(C)(C)n1nnnc1C(c1cccs1)N1CC=C(c2ccc(F)cc2)CC1 (stereo not given)	-0.16	77	73	2	i	-7
CCN(CC)c1ccc(CN2CC=C(c3ccc(F)cc3)CC2)cc1	0.95	71	74	96*	i	50
Cc1ccc2c(c1)[C@@H]1CN(C)CC[C@@H]1N2C(=O)Nc1cccc(C(F)(F)F)c1	-0.31	54	45	81*	i	-20
Clc1cccc(CN2CCCCC2c2cccnc2)c1 (stereo not given)	0.77	.	.	90*	i	.
CC(N)Cc1ccccc1Sc1ccc(O)cc1 (stereo not given)	0.84	80	80	88*	i	.
Cc1ccsc1C(=O)C1CCCN(CCO)C1 (stereo not given)	-0.01	.	.	-3	i	.
CCN(CC)C(=O)c1ccc(NC(=O)COc2ccccc2F)cc1	1.3	.	.	-6	i	.
CN(C)C(Cc1ccccc1)C(=O)c1ccccc1 (stereo not given)	0.38	98	84	-1	i	22
O=[N+]([O-])c1ccc(C2[C@H]3C(c4ccccc4)=NC4(CCCC4)N23)cc1 (stereo not given in full)	-0.28	79	86	-4	i	.
CN1CCN(c2ccc(S(C)(=O)=O)cc2[N+](=O)[O-])CC1	0.54	101	99	54*	i	24
OC1(c2ccc(F)cc2)CC2CCC(C1)N2Cc1nnnn1C1CCCC1 (stereo not given)	.	82	97	7	i	11
Cc1cc2ccccc2c(=O)n1CC(=O)NCC(=O)N1CCC2(CC1)OCCO2	0.13	.	.	0	+	7
O=C(N/N=C/c1c(O)n(-c2ccccc2)c(=O)[nH]c1=O)c1ccncc1	0.26	102	98	91*	i	-6
CN1CCN(c2c(F)cc([N+](=O)[O-])c(N)c2Br)CC1	0.66	.	.	11	i	.
CC(NCC#Cc1ccccc1)C(O)c1ccccc1 (stereo not given)	-1.3	.	.	14	i	.
Clc1ccc(CSC(Cn2ccnc2)c2ccc(Cl)cc2Cl)cc1 (stereo not given)	.	12	16	99*	i	-62
CN1CCN(C(=O)Cc2ccccc2)CC1	0.09	.	.	.	.	.
O=C1NC(=O)N(Cc2ccco2)C(=O)/C1=C/C=C/c1ccco1	-0.04	.	.	.	.	.
CN(c1ccc(OCC(=O)N2CCN(C/C=C/c3ccccc3)CC2)cc1)S(=O)(=O)c1cccs1	-1.5	.	.	.	.	.
CCc1c(C)nc(N)nc1N1N=C1SCC(=O)OC	0.14	.	.	-4	i	.
Oc1cccc(/C=N/NP(=S)(c2ccccc2)c2ccccc2)c1	.	98	90	83*	i	.
COC(=O)c1c(N)n(Cc2ccc(OC)cc2)c2nc3ccccc3nc12	-0.93	75	82	52*	i	19
COc1cc(NC(=O)CN2C3CCC2CC(O)(c2cccnc2)C3)cc(OC)c1 (stereo not given)	0.74	93	106	93*	i	14
SMILES	Ins promoter up	HCT116 PTEN-null	bCat KO growth	L major viab	Autophagy mod	INS promoter inh
CN1c2ccc([N+](=O)[O-])cc2CC2(C(=O)NC(=O)N(c3ccc(Br)cc3)C2=O)C1c1ccccc1 (stereo not given)	-0.82	60	58	75*	i	.
c1csc(CN2CCNCC2)c1	0.59	.	.	-4	i	18
O=C(Cn1ccc2ccccc2c1=O)NCC(=O)N1CCC2(CC1)OCCO2	-0.21	.	.	-2	i	.
O=C(O)c1cn(Cc2ccccc2)nc1-c1ccccc1	-0.93	.	.	-1	i	.
O=[N+]([O-])c1cc(F)c(N2CCCC2)cc1N1CCNCC1	-0.13	.	.	26	i	-24
COP(=O)(OC)Oc1ccc(C(O)C(Cl)(Cl)Cl)cc1 (stereo not given)	0.01	.	.	.	.	.
CCCCCSc1cc(OC)c(CCN)cc1OC	0.04	37	27	92*	i	.
O=Cc1cn(Cc2cccc(F)c2)c2ccccc12	-0.31	59	69	59*	i	8
N#CC1=C(N)Oc2c(c(=O)oc3ccccc23)C1c1cccnc1 (stereo not given)	0.42	102	94	-7	i	19
Cc1ccc2c(c1)CNc1ccccc1O2	-0.44	84	78	1	i	0
COc1ccc(C(c2c(O)c3ccccc3oc2=O)c2c(C)n(C)n(-c3ccccc3)c2=O)cc1 (stereo not given)	-0.08	92	86	-9	i	64*
COc1ccc(OC)c(N2C(=O)NC(=O)/C(=C/c3ccc([N+](=O)[O-])s3)C2=O)c1	.	.	.	97*	i	.
CCN1CCN(c2cc(N3CCCC3)c([N+](=O)[O-])cc2F)CC1	.	95	81	99*	i	-56
CC(=NCCO)c1c(O)n(C)c(=O)n(C)c1=O	0.59	98	103	0	i	.
COCCCn1c(N)c(C(=O)OCCOC)c2nc3ccccc3nc21	0.36	90	90	4	i	.
CC(Cc1ccccc1)NCc1ccccc1O (stereo not given)	-0.05	.	.	30	i	.
O=c1[nH]c(=O)n(-c2ccc(Cl)cc2)c(O)c1C=Nc1ccc(S(=O)(=O)Nc2nccs2)cc1	0.17	96	93	34	i	2
N=c1sccn1Cc1ccc(Cl)cc1Cl	-0.02	68	70	66*	i	28
CCCCCCCSc1cc(OC)c(CCN(C)C)cc1OC	-0.88	1.3*	1.2*	100*	i	32
C=CCN1C(=O)NC(=O)/C(=C/C=C/c2ccccc2)C1=O	.	.	.	100*	i	.
CN1C(=O)C(=Cc2ccccc2Oc2ccc(Cl)cc2)C(=O)N(C)C1=O	0.61	89	80	62*	i	14
Cc1cc(N2CCCCC2)ccc1C=C1C(=O)N(C)C(=S)N(C)C1=O	-0.76	95	90	100*	i	-3
Nc1c2c(nc3sc4c(c13)CCCC4)CCCC2	-1.3	.	.	92*	i	.
Cc1ccccc1Cc1c(C)nc2nc(SCC(=O)N3CCC4(CC3)OCCO4)nn2c1C	0.02	87	90	73*	i	-43
CN1CCN(c2cc(N3CCCCCC3)c(F)cc2[N+](=O)[O-])CC1	-1.2	76	75	99*	i	-48
O=C(NC1CN2CCC1CC2)c1cc(Cl)c([N+](=O)[O-])c2nc[nH]c12 (stereo not given)	-0.15	0.6*	0.8*	36	i	-250
CCCCCn1c(=O)c(C(=O)Nc2cnccn2)c(O)c2ccccc21	-5.7	.	.	98*	i	.
CCC(=NCCN1CCOCC1)c1c(O)n(C2CCCCC2)c(=O)[nH]c1=O	-0.05	.	.	.	.	.
